From PubChem BioAssay AID1159580 (chemical genetic matrix, 2015)
Hit rate of the full screen: of about 5,500 compounds, about 2,000 (36%) were called active. About 18% were inconclusive and are not listed. No stated cut-off is given here; in the data, active means normalized growth mostly below about 0.91 (no sharp cut-off); inconclusive means no clear call, values can overlap the other calls; inactive means mostly above about 0.92. The list shows a part of the results.

Assay: chemical genetic growth profiling, strain panel (AID 1159580);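 further: tested at 20 µM; growth read once vehicle control cultures reached saturation at 30 °C; 1 = growth at the plate median or of vehicle wells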
Conditions: growth OD

Measured: normalized growth

CC(Cc1ccc(O)c(O)c1)(NN)C(=O)O (centres undefined)
inactive: S. cerevisiae deletion strains, locus YJR075W, strain HOC1, stronger effect = lower value 1.02 | S. cerevisiae deletion strains, locus YKL009W, strain mrt4, stronger effect = lower value 0.991 | S. cerevisiae deletion strains, locus YKL068W, stronger effect = lower value 0.997 | S. cerevisiae deletion strains, locus YKL085W, strain MDH1 (second series), stronger effect = lower value 0.992 | S. cerevisiae deletion strains, locus YKL085W, strain MDH1, stronger effect = lower value 0.992 | S. cerevisiae deletion strains, locus YKL160W, strain elf1, stronger effect = lower value 1.01 | S. cerevisiae deletion strains, locus YKL190W, strain CNB1, stronger effect = lower value 0.991 | S. cerevisiae deletion strains, locus YKR001C, strain vps1, stronger effect = lower value 1 | S. cerevisiae deletion strains, locus YKR026C, strain gcn3, stronger effect = lower value 0.988 | S. cerevisiae deletion strains, locus YKR091W, strain srl3, stronger effect = lower value 1.01 | S. cerevisiae deletion strains, locus YLL001W, strain dnm1, stronger effect = lower value 1.01 | S. cerevisiae deletion strains, locus YLL026W, stronger effect = lower value 1.01 | S. cerevisiae deletion strains, locus YLL041C, strain sdh2, stronger effect = lower value 1.01 | S. cerevisiae deletion strains, locus YLR027C, strain aat2, stronger effect = lower value 1.01 | S. cerevisiae deletion strains, locus YLR039C, strain RIC1, stronger effect = lower value 1.04 | S. cerevisiae deletion strains, locus YLR058C, strain SHM2, stronger effect = lower value 1.01 | S. cerevisiae deletion strains, locus YLR102C, strain apc9, stronger effect = lower value 1.02 | S. cerevisiae deletion strains, locus YLR113W, strain HOG1, stronger effect = lower value 0.918 | S. cerevisiae deletion strains, locus YLR221C, strain rsa3, stronger effect = lower value 1.01 | S. cerevisiae deletion strains, locus YLR258W, strain gsy2, stronger effect = lower value 0.999 | S. cerevisiae deletion strains, locus YLR262C, strain YPT6 (second series), stronger effect = lower value 0.978 | S. cerevisiae deletion strains, locus YLR262C, strain YPT6, stronger effect = lower value 1.03 | S. cerevisiae deletion strains, locus YLR268W, strain sec22, stronger effect = lower value 0.996 | S. cerevisiae deletion strains, locus YLR320W, strain mms22, stronger effect = lower value 1.02 | S. cerevisiae deletion strains, locus YLR330W, strain CHS5, stronger effect = lower value 1 | S. cerevisiae deletion strains, locus YLR342W, strain FKS1 (second series), stronger effect = lower value 0.966 | S. cerevisiae deletion strains, locus YLR342W, strain FKS1, stronger effect = lower value 0.992 | S. cerevisiae deletion strains, locus YLR357W, strain rsc2, stronger effect = lower value 0.973 | S. cerevisiae deletion strains, locus YLR370C, strain arc18, stronger effect = lower value 1.01 | S. cerevisiae deletion strains, locus YLR371W, strain rom2, stronger effect = lower value 1.01 | S. cerevisiae deletion strains, locus YLR384C, strain iki3, stronger effect = lower value 0.976 | S. cerevisiae deletion strains, locus YLR418C, strain cdc73, stronger effect = lower value 1.07 | S. cerevisiae deletion strains, locus YML016C, strain PPZ1, stronger effect = lower value 0.999 | S. cerevisiae deletion strains, locus YML032C, strain rad52, stronger effect = lower value 1.01 | S. cerevisiae deletion strains, locus YML120C, strain ndi1, stronger effect = lower value 0.99 | S. cerevisiae deletion strains, locus YML124C, strain tub3, stronger effect = lower value 1.01 | S. cerevisiae deletion strains, locus YMR058W, strain fet3, stronger effect = lower value 0.987 | S. cerevisiae deletion strains, locus YMR078C, strain ctf18, stronger effect = lower value 1.02 | S. cerevisiae deletion strains, locus YMR125W, strain sto1, stronger effect = lower value 1 | S. cerevisiae deletion strains, locus YMR129W, stronger effect = lower value 0.997 | S. cerevisiae deletion strains, locus YMR205C, strain PFK2, stronger effect = lower value 1.04 | S. cerevisiae deletion strains, locus YMR223W, strain ubp8, stronger effect = lower value 0.996 | S. cerevisiae deletion strains, locus YMR231W, strain pep5, stronger effect = lower value 1.01 | S. cerevisiae deletion strains, locus YMR263W, strain SAP30, stronger effect = lower value 0.988 | S. cerevisiae deletion strains, locus YMR307W, strain GAS1, stronger effect = lower value 1.05 | S. cerevisiae deletion strains, locus YNL067W, strain RPL9B, stronger effect = lower value 0.966 | S. cerevisiae deletion strains, locus YNL071W, strain lat1, stronger effect = lower value 0.993 | S. cerevisiae deletion strains, locus YNL183C, strain NPR1, stronger effect = lower value 0.912 | S. cerevisiae deletion strains, locus YNL209W, strain ssb2, stronger effect = lower value 0.993 | S. cerevisiae deletion strains, locus YNL233W, strain BNI4, stronger effect = lower value 0.982 | S. cerevisiae deletion strains, locus YNL248C, strain rpa49, stronger effect = lower value 1.01 | S. cerevisiae deletion strains, locus YNL250W, strain rad50, stronger effect = lower value 1 | S. cerevisiae deletion strains, locus YNL271C, strain bni1, stronger effect = lower value 1.01 | S. cerevisiae deletion strains, locus YNL298W, strain CLA4, stronger effect = lower value 1.02 | S. cerevisiae deletion strains, locus YNL307C, strain MCK1, stronger effect = lower value 1.02 | S. cerevisiae deletion strains, locus YNL322C, strain KRE1 (second series), stronger effect = lower value 1 | S. cerevisiae deletion strains, locus YNL322C, strain KRE1, stronger effect = lower value 0.999 | S. cerevisiae deletion strains, locus YNR049C, strain mso1, stronger effect = lower value 1.01 | S. cerevisiae deletion strains, locus YNR052C, strain pop2, stronger effect = lower value 1.01 | S. cerevisiae deletion strains, locus YOL006C, strain TOP1, stronger effect = lower value 0.989 | S. cerevisiae deletion strains, locus YOL012C, strain htz1 0.764 | S. cerevisiae deletion strains, locus YOL147C, strain pex11, stronger effect = lower value 1.01 | S. cerevisiae deletion strains, locus YOR001W, strain rrp6, stronger effect = lower value 0.987 | S. cerevisiae deletion strains, locus YOR061W, strain CKA2, stronger effect = lower value 1 | S. cerevisiae deletion strains, locus YOR069W, strain VPS5, stronger effect = lower value 1.03 | S. cerevisiae deletion strains, locus YOR070C, strain gyp1, stronger effect = lower value 1 | S. cerevisiae deletion strains, locus YOR080W, strain dia2, stronger effect = lower value 1 | S. cerevisiae deletion strains, locus YOR083W, strain WHI5, stronger effect = lower value 0.996 | S. cerevisiae deletion strains, locus YOR106W, strain vam3, stronger effect = lower value 0.984 | S. cerevisiae deletion strains, locus YOR136W, strain idh2, stronger effect = lower value 1.01 | S. cerevisiae deletion strains, locus YOR144C, strain elg1, stronger effect = lower value 1 | S. cerevisiae deletion strains, locus YOR184W, strain ser1, stronger effect = lower value 1.03 | S. cerevisiae deletion strains, locus YOR231W, strain MKK1, stronger effect = lower value 0.955 | S. cerevisiae deletion strains, locus YOR265W, strain rbl2, stronger effect = lower value 0.993 | S. cerevisiae deletion strains, locus YOR270C, strain vph1, stronger effect = lower value 1.11 | S. cerevisiae deletion strains, locus YOR290C, strain snf2, stronger effect = lower value 1 | S. cerevisiae deletion strains, locus YOR316C, strain cot1, stronger effect = lower value 1.01 | S. cerevisiae deletion strains, locus YPL051W, strain arl3, stronger effect = lower value 0.991 | S. cerevisiae deletion strains, locus YPL055C, strain LGE1, stronger effect = lower value 0.926 | S. cerevisiae deletion strains, locus YPL078C, strain atp4, stronger effect = lower value 0.991 | S. cerevisiae deletion strains, locus YPL106C, strain sse1, stronger effect = lower value 0.918 | S. cerevisiae deletion strains, locus YPL240C, strain hsp82, stronger effect = lower value 1 | S. cerevisiae deletion strains, locus YPL256C, strain CLN2, stronger effect = lower value 0.968 | S. cerevisiae deletion strains, locus YPR119W, strain clb2, stronger effect = lower value 1.01 | S. cerevisiae deletion strains, locus YPR141C, strain kar3, stronger effect = lower value 0.999 | S. cerevisiae deletion strains, locus YPR163C, strain tif3, stronger effect = lower value 1.01 | S. cerevisiae deletion strains, locus YPR167C, strain met16, stronger effect = lower value 1.02 | S. cerevisiae deletion strains, strain wtn01, stronger effect = lower value 1.01 | S. cerevisiae strains, strain wild type, stronger effect = lower value 0.988
